Test [1] can be described thus: NCI Yeast Anticancer Drug Screen. Data for the rad50 strain (AID 155).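 Further: 0% = growth of vehicle-only cultures of the same strain.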 The following applies: S. cerevisiae rad50 strain growth inhibition, active compounds read high. The method, boiled down:
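Growth of the mutant yeast was measured after compound exposure and referenced to vehicle-treated cultures.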

Test [2] is described as follows: NCI Yeast Anticancer Drug Screen. Data for the mec2-1 strain (AID 157). The conditions noted are these: S. cerevisiae mec2-1 strain, active compounds read high. Summed up:
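Mutant yeast (mec2-1) grown with compound; growth inhibition relative to vehicle control reported.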

Test [3] is described as follows: NCI Yeast Anticancer Drug Screen. Data for the sgs1 mgt1 strain (AID 161).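 Further: 0% = growth of cultures given vehicle only.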 The conditions noted are these: S. cerevisiae sgs1 mgt1 strain, active compounds read high. Summed up:
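Percent growth inhibition was derived by comparing compound-exposed mutant yeast with vehicle-exposed cultures. The strain carries alterations in DNA damage repair.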

The nature of test [4]: NCI Yeast Anticancer Drug Screen. Data for the cln2 rad14 strain (AID 165).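 Further: 0% = growth equal to vehicle treated cultures.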 The conditions noted are these: S. cerevisiae cln2 rad14 strain, active compounds read high. Summed up:
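Readout is yeast growth inhibition versus vehicle-treated controls, using a strain with cln2 and rad14 alterations exposed to compound.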

The nature of test [5]: NCI Yeast Anticancer Drug Screen. Data for the bub3 strain (AID 167). The following applies: S. cerevisiae bub3 mutant strain, active compounds read high. The method, boiled down:
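Whole-cell yeast assay. The mutant strain was incubated with compounds, and growth inhibition was determined by comparison with vehicle-treated cells.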

Test [6] can be described thus: NCI Yeast Anticancer Drug Screen. Data for the mlh1 rad18 strain (AID 175). The following applies: S. cerevisiae mlh1 rad18 strain growth inhibition, active compounds read high. The method, boiled down:
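Genetically defined yeast (DNA repair-deficient) exposed to compounds; growth inhibition determined relative to vehicle.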

The mark [7] stands for this setting: at 5.0 µM (retest, dose inferred, filed as 0.5).
The mark [8] stands for this setting: at 50.0 µM (retest, dose inferred, filed as 5.0).

Compounds without any hit were thinned out: in the full panel of roughly 79,000, 15% have a hit. Unmarked numbers belong to inactive results. Calls of active or inactive are those of the source. No stated cut-off is given here; in the data, active means growth inhibition above about 70%; inactive means the rest.

`CSc1cc2c(cc1N)Cc1ccccc1-2`: the growth inhibition in test [1] (setting [7]) is 3%; in test [1] (setting [8]), 71% (active); in test [1] (at 50.0 µM), 85.4% (active); in test [2] (setting [7]), 8%; in test [2] (setting [8]) it was 88% (active); in test [2] (at 50.0 µM), 90.8% (active). The growth inhibition is 3% in test [3] (setting [7]); 30% in test [3] (setting [8]); 97% (active) in test [3] (at 50.0 µM); 1% in test [4] (setting [7]); 50% in test [4] (setting [8]); 88.7% (active) in test [4] (at 50.0 µM). The growth inhibition was -1% in test [5] (setting [7]); 91% (active) in test [5] (setting [8]); 97.3% (active) in test [5] (at 50.0 µM); 6% in test [6] (setting [7]); 89% (active) in test [6] (setting [8]); 97.3% (active) in test [6] (at 50.0 µM).
On to `CC(=O)OC(C)(C)N=Nc1ccc(Br)cc1`, for which the growth inhibition in test [1] (setting [7]) is 86% (active); in test [1] (setting [8]) it was 99% (active); in test [1] (at 50.0 µM), 97.9% (active); in test [2] (setting [7]), 31%; in test [2] (setting [8]) it was 99% (active); in test [2] (at 50.0 µM) it was 98.1% (active). The growth inhibition in test [3] (setting [7]) is 60%; in test [3] (setting [8]), 97% (active); in test [3] (at 50.0 µM), 98.2% (active); in test [4] (setting [7]) it was 51%; in test [4] (setting [8]), 94% (active); in test [4] (at 50.0 µM) it was 97.3% (active). Also, the growth inhibition in test [5] (setting [7]) was 78% (active); in test [5] (setting [8]), 99% (active); in test [5] (at 50.0 µM), 97.2% (active); in test [6] (setting [7]), 63%; in test [6] (setting [8]), 99% (active); in test [6] (at 50.0 µM), 98.2% (active).
For `CC(CCC(=O)O)[C@H]1CCC2[C@@H]3CC(O)[C@@H]4CC(O)CC[C@]4(C)C3CC[C@@]21C` (some centres not stated), the growth inhibition in test [1] (setting [7]) was -5%; in test [1] (setting [8]), 44%; in test [1] (at 50.0 µM) it was 75.4% (active); in test [2] (setting [7]), -10%; in test [2] (setting [8]), 58%; in test [2] (at 50.0 µM) it was 74.5% (active). The growth inhibition was 5% in test [3] (setting [7]); 64% in test [3] (setting [8]); 77.3% (active) in test [3] (at 50.0 µM); 14% in test [4] (setting [7]); 70% (active) in test [4] (setting [8]); 76.2% (active) in test [4] (at 50.0 µM). Also, the growth inhibition in test [5] (setting [7]) was -6%; in test [5] (setting [8]), 84% (active); in test [5] (at 50.0 µM) it was 50.5%; in test [6] (setting [7]) it was -8%; in test [6] (setting [8]), 71% (active); in test [6] (at 50.0 µM) it was 67.7%.
On to `CC(Cc1ccccc1)NN1CCOC(c2ccccc2)C1C` (configuration not stated), for which the growth inhibition was 2% in test [1] (setting [7]); 66% in test [1] (setting [8]); 32.1% in test [1] (at 50.0 µM); -2% in test [2] (setting [7]); 56% in test [2] (setting [8]); 56.8% in test [2] (at 50.0 µM). Also, the growth inhibition is 0% in test [3] (setting [7]); 78% (active) in test [3] (setting [8]); 64.2% in test [3] (at 50.0 µM); -1% in test [4] (setting [7]); 16% in test [4] (setting [8]); 13.1% in test [4] (at 50.0 µM). The growth inhibition was 9% in test [5] (setting [7]); 59% in test [5] (setting [8]); 46% in test [5] (at 50.0 µM); -3% in test [6] (setting [7]); 72% (active) in test [6] (setting [8]); 73% (active) in test [6] (at 50.0 µM).
`CCCCNC(=S)NC1OC(CO)C(O)C(O)C1O` (configuration not stated): the growth inhibition in test [1] (setting [7]) is 2%; in test [1] (setting [8]) it was 7%; in test [1] (at 50.0 µM), 99.3% (active); in test [2] (setting [7]), 2%; in test [2] (setting [8]), 10%; in test [2] (at 50.0 µM) it was 99.4% (active). The growth inhibition in test [3] (setting [7]) is -1%; in test [3] (setting [8]) it was 0%; in test [3] (at 50.0 µM) it was 99.5% (active); in test [4] (setting [7]), -4%; in test [4] (setting [8]) it was -3%; in test [4] (at 50.0 µM) it was 99% (active). The growth inhibition was -4% in test [5] (setting [7]); -4% in test [5] (setting [8]); 99.2% (active) in test [5] (at 50.0 µM); -1% in test [6] (setting [7]); 20% in test [6] (setting [8]); 99% (active) in test [6] (at 50.0 µM).
In the case of `O=C(N/C(=C/c1ccc(Cl)cc1Cl)c1nc2ccccc2s1)c1ccccc1`, the growth inhibition is 27% in test [1] (setting [7]); 98% (active) in test [1] (setting [8]); 98.6% (active) in test [1] (at 50.0 µM); 13% in test [2] (setting [7]); 98% (active) in test [2] (setting [8]); 97.7% (active) in test [2] (at 50.0 µM). The growth inhibition in test [3] (setting [7]) is 56%; in test [3] (setting [8]), 99% (active); in test [3] (at 50.0 µM) it was 98.9% (active); in test [4] (setting [7]) it was 14%; in test [4] (setting [8]), 98% (active); in test [4] (at 50.0 µM), 98.1% (active). Moreover, the growth inhibition in test [5] (setting [7]) is 31%; in test [5] (setting [8]), 98% (active); in test [5] (at 50.0 µM), 98% (active); in test [6] (setting [7]), 26%; in test [6] (setting [8]) it was 98% (active); in test [6] (at 50.0 µM) it was 98.2% (active).
In the case of `CC(C(=O)c1ccc(Cl)cc1)C1OC(=O)C(Cl)=C1Cl` (configuration not stated), the growth inhibition was 43% in test [1] (setting [7]); 54% in test [1] (setting [8]); 90.8% (active) in test [1] (at 50.0 µM); 37% in test [2] (setting [7]); 51% in test [2] (setting [8]); 93.4% (active) in test [2] (at 50.0 µM). Moreover, the growth inhibition was 43% in test [3] (setting [7]); 70% (active) in test [3] (setting [8]); 92.9% (active) in test [3] (at 50.0 µM); 32% in test [4] (setting [7]); 43% in test [4] (setting [8]); 87.7% (active) in test [4] (at 50.0 µM). Moreover, the growth inhibition is 40% in test [5] (setting [7]); 72% (active) in test [5] (setting [8]); 91.5% (active) in test [5] (at 50.0 µM); 56% in test [6] (setting [7]); 71% (active) in test [6] (setting [8]); 91.7% (active) in test [6] (at 50.0 µM).
Regarding `CCOC(=O)CC1=NC(=Nc2cc(Cl)ccc2Cl)SC1`, the growth inhibition in test [1] (setting [7]) was 21%; in test [1] (setting [8]) it was 66%; in test [1] (at 50.0 µM), 64.5%; in test [2] (setting [7]), 23%; in test [2] (setting [8]) it was 56%; in test [2] (at 50.0 µM) it was 40.8%. In addition, the growth inhibition is 22% in test [3] (setting [7]); 69% in test [3] (setting [8]); 79.6% (active) in test [3] (at 50.0 µM); 24% in test [4] (setting [7]); 30% in test [4] (setting [8]); 25.7% in test [4] (at 50.0 µM). Also, the growth inhibition in test [5] (setting [7]) is 29%; in test [5] (setting [8]), 82% (active); in test [5] (at 50.0 µM), 77.2% (active); in test [6] (setting [7]) it was 38%; in test [6] (setting [8]), 75% (active); in test [6] (at 50.0 µM), 66.5%.
Regarding `CC(NC(=O)OC(C)(C)C)C(=O)NC(Cc1ccccc1)C(=O)NCC(=O)Oc1c(Cl)c(Cl)c(Cl)c(Cl)c1Cl` (configuration not stated), the growth inhibition is 30% in test [1] (setting [7]); 66% in test [1] (setting [8]); 65.4% in test [1] (at 50.0 µM); 27% in test [2] (setting [7]); 45% in test [2] (setting [8]); 71.5% (active) in test [2] (at 50.0 µM). Also, the growth inhibition was 41% in test [3] (setting [7]); 72% (active) in test [3] (setting [8]); 77% (active) in test [3] (at 50.0 µM); 27% in test [4] (setting [7]); 55% in test [4] (setting [8]); 46.5% in test [4] (at 50.0 µM). Further, the growth inhibition in test [5] (setting [7]) is 35%; in test [5] (setting [8]), 61%; in test [5] (at 50.0 µM), 56.5%; in test [6] (setting [7]), 68%; in test [6] (setting [8]) it was 79% (active); in test [6] (at 50.0 µM), 73.4% (active).
